# Experimental data published in the supplement of paper PMC12494721.
# Structures can show the parent of a compound that is named as a salt.
# Columns and labels:
# Conditions in all cases: incubation time: 27 h, anaerobic, 37 °C;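 for the amine columns active = adjusted P below 0.05 in both replicates with a change the same way and a mean fold change under 0.8 or over 1.25; inactive = the rest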
# [1] = system: Clostridium sporogenes DSM 1664; experiment: growth (OD595) fold change vs plate DMSO controls (fold change (ratio)); higher = more growth
# In short: (§1)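 To obtain OD, 595 nm absorbance readings were blank-subtracted, corrected for compound background using 20 µM compound solutions in water, and multiplied by a calibration factor of 5. They came from 96-well mGAM cultures grown anaerobically for 27 h at 37 °C and shaken before reading. Growth is the fold change relative to the median of plate DMSO controls. Two biological replicates were averaged, and fold changes above 1.5 were set to NA.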
# [2] = system: Escherichia coli IAI1; experiment: as above
# In short: as §1
# [3] = system: Klebsiella aerogenes DSM 30053; experiment: as above
# In short: as §1
# [4] = system: Ruminococcus gnavus DSM 108212; experiment: as above
# In short: as §1
# [5] = system: Klebsiella aerogenes DSM 30053; experiment: fold change of Histamine concentration vs plate DMSO controls (fold change (ratio)); higher = more amine produced, active = hit call of the paper (significant change in both replicates, either direction)
# In short: (§2)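 Using LC–triple-quadrupole MS with dynamic MRM, amines were quantified against external calibration curves and corrected for drift within each batch. Samples were whole anaerobic mGAM cultures of four gut strains, grown 27 h at 37 °C from OD 0.1 before 1:1 dilution, extracted with cold acetonitrile/methanol containing 0.1% formic acid and centrifuged. Compounds were present at 20 µM final (sweeteners at 50 µM final). The numbers are fold changes versus plate DMSO controls, each the mean of 2 biological replicates.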
# [6] = system: Clostridium sporogenes DSM 1664; experiment: fold change of Tryptamine concentration vs plate DMSO controls (fold change (ratio)); higher = more amine produced, active = hit call of the paper (significant change in both replicates, either direction)
# In short: as §2
# [7] = system: Ruminococcus gnavus DSM 108212; experiment: as above
# In short: as §2
# [8] = system: Escherichia coli IAI1; experiment: fold change of Putrescine concentration vs plate DMSO controls (fold change (ratio)); higher = more amine produced, active = hit call of the paper (significant change in both replicates, either direction)
# In short: as §2
# [9] = system: Klebsiella aerogenes DSM 30053; experiment: as above
# In short: as §2
# [10] = system: Escherichia coli IAI1; experiment: fold change of Cadaverine concentration vs plate DMSO controls (fold change (ratio)); higher = more amine produced, active = hit call of the paper (significant change in both replicates, either direction)
# In short: as §2
# [11] = system: Klebsiella aerogenes DSM 30053; experiment: as above
# In short: as §2
# [12] = system: Ruminococcus gnavus DSM 108212; experiment: fold change of 2-Phenylethylamine concentration vs plate DMSO controls (fold change (ratio)); higher = more amine produced, active = hit call of the paper (significant change in both replicates, either direction)
# In short: as §2
smiles,measurement,setting,value
CC[C@@]1(O)C(=O)OCc2c1cc1n(c2=O)Cc2cc3c(CN(C)C)c(O)ccc3nc2-1 [Topotecan] (20 µM),growth,[1],1.08
same,growth,[2],1.03
same,growth,[3],0.991
same,growth,[4],0.99
same,fold change of Histamine concentration,[5],1.1 (inactive)
same,fold change of Tryptamine concentration,[6],0.992 (inactive)
same,fold change of Tryptamine concentration,[7],0.998 (inactive)
same,fold change of Putrescine concentration,[8],1.01 (inactive)
same,fold change of Putrescine concentration,[9],0.994 (inactive)
same,fold change of Cadaverine concentration,[10],0.961 (inactive)
same,fold change of Cadaverine concentration,[11],1 (inactive)
same,fold change of 2-Phenylethylamine concentration,[12],1.01 (inactive)
OCC(CO)N[C@H]1C[C@](O)(CO)[C@@H](O)[C@H](O)[C@H]1O [Voglibose] (20 µM),growth,[1],1.03
same,growth,[2],1.05
same,growth,[3],1.03
same,growth,[4],1.17
same,fold change of Histamine concentration,[5],1.02 (inactive)
same,fold change of Tryptamine concentration,[6],1.06 (inactive)
same,fold change of Tryptamine concentration,[7],1.06 (inactive)
same,fold change of Putrescine concentration,[8],0.984 (inactive)
same,fold change of Putrescine concentration,[9],0.99 (inactive)
same,fold change of Cadaverine concentration,[10],0.917 (inactive)
same,fold change of Cadaverine concentration,[11],1.01 (inactive)
same,fold change of 2-Phenylethylamine concentration,[12],1.09 (inactive)
C[C@@H]1CCC[C@H](C)N1NC(=O)c1ccc(Cl)c(S(N)(=O)=O)c1 [Clopamide] (20 µM),growth,[1],1.09
same,growth,[2],0.983
same,growth,[3],0.983
same,growth,[4],1.04
same,fold change of Histamine concentration,[5],1.07 (inactive)
same,fold change of Tryptamine concentration,[6],1.07 (inactive)
same,fold change of Tryptamine concentration,[7],1.02 (inactive)
same,fold change of Putrescine concentration,[8],0.989 (inactive)
same,fold change of Putrescine concentration,[9],1.03 (inactive)
same,fold change of Cadaverine concentration,[10],1 (inactive)
same,fold change of Cadaverine concentration,[11],1.01 (inactive)
same,fold change of 2-Phenylethylamine concentration,[12],1.03 (inactive)
CC(C)NCC(O)c1ccc2ccccc2c1 (centres undefined) [Pronethalol hydrochloride] (20 µM),growth,[1],1.12
same,growth,[2],1.01
same,growth,[3],0.993
same,growth,[4],0.98
same,fold change of Histamine concentration,[5],0.97 (inactive)
same,fold change of Tryptamine concentration,[6],0.978 (inactive)
same,fold change of Tryptamine concentration,[7],1.04 (inactive)
same,fold change of Putrescine concentration,[8],1.01 (inactive)
same,fold change of Putrescine concentration,[9],0.986 (inactive)
same,fold change of Cadaverine concentration,[10],0.994 (inactive)
same,fold change of Cadaverine concentration,[11],0.982 (inactive)
same,fold change of 2-Phenylethylamine concentration,[12],1.05 (inactive)
C[C@H](CCC(=O)O)[C@H]1CC[C@H]2[C@@H]3[C@@H](O)C[C@@H]4C[C@H](O)CC[C@]4(C)[C@H]3CC[C@]12C [Urosiol] (20 µM),growth,[1],0.969
same,growth,[2],1.05
same,growth,[3],1.06
same,growth,[4],1.02
same,fold change of Histamine concentration,[5],0.998 (inactive)
same,fold change of Tryptamine concentration,[6],1.08 (inactive)
same,fold change of Tryptamine concentration,[7],1.08 (inactive)
same,fold change of Putrescine concentration,[8],1.01 (inactive)
same,fold change of Putrescine concentration,[9],0.961 (inactive)
same,fold change of Cadaverine concentration,[10],0.954 (inactive)
same,fold change of Cadaverine concentration,[11],1.05 (inactive)
same,fold change of 2-Phenylethylamine concentration,[12],1.1 (inactive)
CN1C(C(=O)Nc2ccccn2)=C(O)c2ccccc2S1(=O)=O [Piroxicam] (20 µM),growth,[1],1.07
same,growth,[2],1.03
same,growth,[3],1.02
same,growth,[4],1.05
same,fold change of Histamine concentration,[5],0.953 (inactive)
same,fold change of Tryptamine concentration,[6],1.09 (inactive)
same,fold change of Tryptamine concentration,[7],0.99 (inactive)
same,fold change of Putrescine concentration,[8],1.03 (inactive)
same,fold change of Putrescine concentration,[9],0.99 (inactive)
same,fold change of Cadaverine concentration,[10],1.02 (inactive)
same,fold change of Cadaverine concentration,[11],1.04 (inactive)
same,fold change of 2-Phenylethylamine concentration,[12],0.999 (inactive)
CN(C)C/C=C(/c1ccc(Br)cc1)c1cccnc1 [Zimelidine dihydrochloride monohydrate] (20 µM),growth,[1],0.928
same,growth,[2],0.997
same,growth,[3],0.991
same,growth,[4],1.03
same,fold change of Histamine concentration,[5],1.01 (inactive)
same,fold change of Tryptamine concentration,[6],1.03 (inactive)
same,fold change of Tryptamine concentration,[7],0.987 (inactive)
same,fold change of Putrescine concentration,[8],0.804 (inactive)
same,fold change of Putrescine concentration,[9],0.993 (inactive)
same,fold change of Cadaverine concentration,[10],1.49 (active)
same,fold change of Cadaverine concentration,[11],0.978 (inactive)
same,fold change of 2-Phenylethylamine concentration,[12],1.04 (inactive)
CCN(CC)CC#CCOC(=O)C(O)(c1ccccc1)C1CCCCC1 (centres undefined) [Oxybutynin chloride] (20 µM),growth,[1],1.01
same,growth,[2],0.971
same,growth,[3],1
same,growth,[4],0.917
same,fold change of Histamine concentration,[5],1.01 (inactive)
same,fold change of Tryptamine concentration,[6],1.01 (inactive)
same,fold change of Tryptamine concentration,[7],0.977 (inactive)
same,fold change of Putrescine concentration,[8],1.01 (inactive)
same,fold change of Putrescine concentration,[9],1.02 (inactive)
same,fold change of Cadaverine concentration,[10],0.909 (inactive)
same,fold change of Cadaverine concentration,[11],1.01 (inactive)
same,fold change of 2-Phenylethylamine concentration,[12],1.01 (inactive)
CN(C)CCC=C1c2ccccc2CCc2ccccc21 [Amitryptiline hydrochloride] (20 µM),growth,[1],1.05
same,growth,[2],1.04
same,growth,[3],1.06
same,growth,[4],1.12
same,fold change of Histamine concentration,[5],0.911 (inactive)
same,fold change of Tryptamine concentration,[6],0.996 (inactive)
same,fold change of Tryptamine concentration,[7],0.973 (inactive)
same,fold change of Putrescine concentration,[8],1.01 (inactive)
same,fold change of Putrescine concentration,[9],0.936 (inactive)
same,fold change of Cadaverine concentration,[10],1.01 (inactive)
same,fold change of Cadaverine concentration,[11],1.02 (inactive)
same,fold change of 2-Phenylethylamine concentration,[12],1.01 (inactive)
CCCc1nn(C)c2c(=O)[nH]c(-c3cc(S(=O)(=O)N4CCN(C)CC4)ccc3OCC)nc12 [Sildenafil] (20 µM),growth,[1],1.23
same,growth,[2],1.01
same,growth,[3],1.02
same,growth,[4],1.14
same,fold change of Histamine concentration,[5],0.993 (inactive)
same,fold change of Tryptamine concentration,[6],1.06 (inactive)
same,fold change of Tryptamine concentration,[7],1.15 (inactive)
same,fold change of Putrescine concentration,[8],0.921 (inactive)
same,fold change of Putrescine concentration,[9],0.98 (inactive)
same,fold change of Cadaverine concentration,[10],0.87 (inactive)
same,fold change of Cadaverine concentration,[11],1.04 (inactive)
same,fold change of 2-Phenylethylamine concentration,[12],1.24 (inactive)
CCC1(c2ccccc2)C(=O)NCNC1=O [Primidone] (20 µM),growth,[1],0.938
same,growth,[2],0.953
same,growth,[3],0.991
same,growth,[4],1.01
same,fold change of Histamine concentration,[5],1.09 (inactive)
same,fold change of Tryptamine concentration,[6],0.973 (inactive)
same,fold change of Tryptamine concentration,[7],1.02 (inactive)
same,fold change of Putrescine concentration,[8],0.982 (inactive)
same,fold change of Putrescine concentration,[9],1.03 (inactive)
same,fold change of Cadaverine concentration,[10],0.999 (inactive)
same,fold change of Cadaverine concentration,[11],0.981 (inactive)
same,fold change of 2-Phenylethylamine concentration,[12],1.03 (inactive)
CCN(CC)CCOCCOC(=O)C(CC)(CC)c1ccccc1 [Oxeladin citrate] (20 µM),growth,[1],1.05
same,growth,[2],0.997
same,growth,[3],1
same,growth,[4],1.01
same,fold change of Histamine concentration,[5],0.957 (inactive)
same,fold change of Tryptamine concentration,[6],1.01 (inactive)
same,fold change of Tryptamine concentration,[7],0.889 (inactive)
same,fold change of Putrescine concentration,[8],1.01 (inactive)
same,fold change of Putrescine concentration,[9],1.02 (inactive)
same,fold change of Cadaverine concentration,[10],1.01 (inactive)
same,fold change of Cadaverine concentration,[11],0.994 (inactive)
same,fold change of 2-Phenylethylamine concentration,[12],0.865 (inactive)
